The values that follow come from PubChem BioAssay (EPA / NIEHS).

Experiment [1] in a line: ATG_E_Box_CIS: Attagene CIS-FACTORIAL HepG2 Assay for human Enhancer Box (E-box) (AID 2282936). The settings on record: HepG2 E-box cis-reporter transcription, actives raise or lower the signal. In short, it runs like this: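 E-box-driven reporter transcripts measured in transiently transfected HepG2 after 24 h exposure: RNA reverse-transcribed, PCR-amplified, fluorescently labelled, digested and resolved by capillary electrophoresis. Gain or loss relative to DMSO.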

Experiment [2] is described as follows: ATG_M_61_CIS: Attagene CIS-FACTORIAL HepG2 Assay for M61 Transcription Factor (Internal Marker) (AID 2282937). The settings on record: HepG2 Attagene CIS-FACTORIAL M61 internal marker reporter; actives raise or lower the signal. In short, it runs like this:
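Fluorescence from labelled cDNA fragments, separated by capillary electrophoresis, quantifies reporter induction. HepG2 cells bearing transiently transfected cis-promoter MRTUs were incubated with test chemical for 24 h; DMSO defined baseline for gain/loss fitting.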

Experiment [3] in a line: ATG_EGR_CIS: Attagene CIS-FACTORIAL HepG2 Assay for human Early Growth Response 1 (EGR1) (AID 2282938). The settings on record: HepG2 Attagene CIS-FACTORIAL EGR reporter mRNA; actives raise or lower the signal. In short, it runs like this: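 Cell-based multiplex transcription assay: HepG2 carrying transfected cis-element reporter units, 24 h chemical treatment. Fluorescence from capillary electrophoresis of RT-PCR products gives mRNA levels; fitting is bidirectional relative to DMSO.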

A short description of experiment [4]: ATG_ERE_CIS: Attagene CIS-FACTORIAL HepG2 Assay for Estrogen Response Element (ERE) (AID 2282940). The settings on record: HepG2 ERE cis-reporter, Attagene RNA transcript; actives raise or lower the signal. In short, it runs like this:
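Human liver cells (HepG2) bearing transiently transfected, promoter-regulated reporter units were exposed 24 h. Reporter mRNA induction was detected by capillary electrophoresis of labelled RT-PCR products and fitted bidirectionally to DMSO.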

Experiment [5] can be described thus: ATG_Ets_CIS: Attagene CIS-FACTORIAL HepG2 Assay for human Erythroblast Transformation Specific (ETS) (AID 2282941). The settings on record: HepG2 ETS cis-reporter transcription, actives raise or lower the signal. Put shortly:
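Cis-regulated reporter mRNA induction in HepG2 (transient transfection), 24 h exposure, RT-PCR plus capillary electrophoresis detection; DMSO serves as negative control and baseline.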

For experiment [6], the target named is Hepatocyte nuclear factor 3-beta (Homo sapiens) (UniProt Q9Y261). As to the kind of experiment: ATG_FoxA2_CIS: Attagene CIS-FACTORIAL HepG2 Assay for human Forkhead box A2 (FOXA2) (AID 2282942). The settings on record: HepG2 cis-reporter transcription factor activity, 24 h; actives raise or lower the signal. In short, it runs like this: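 In transiently transfected human HepG2 cells, promoter-driven reporter mRNA levels after 24 h chemical exposure are determined via RT-PCR with capillary electrophoresis. DMSO serves as baseline for bidirectional fitting.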

Experiment [7] in a line: ATG_FoxO_CIS: Attagene CIS-FACTORIAL HepG2 Assay for human Forkhead box O (FoxO) (AID 2282943). The settings on record: HepG2 Attagene cis-reporter, FoxO element, mRNA; actives raise or lower the signal. Put shortly:
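HepG2, transient MRTU transfection (cis element, endogenous TFs). Dose 24 h. TriZol RNA → oligo(dT) RT → PCR → 6-FAM primer extension → HpaI cut → CE. Gain/loss vs DMSO.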

Experiment [8] in a line: ATG_GATA_CIS: Attagene CIS-FACTORIAL HepG2 Assay for human GATA Binding Protein (AID 2282944). The settings on record: HepG2 GATA cis-element reporter, Attagene multiplex mRNA; actives raise or lower the signal. Put shortly: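 Transfected cis-reporter HepG2 cells were treated with chemicals for 24 hours. Total RNA was then converted to cDNA, amplified with reporter-specific primers and analysed by fluorescent capillary electrophoresis, using DMSO-treated wells as baseline.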

A short description of experiment [9]: ATG_GLI_CIS: Attagene CIS-FACTORIAL HepG2 Assay for human Zinc Finger Protein GLI1 (AID 2282945). The settings on record: HepG2, Attagene cis-factorial reporter mRNA, GLI element; actives raise or lower the signal. Put shortly: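 Bidirectional curve fits relative to DMSO, using reporter mRNA levels from RT-PCR plus capillary electrophoresis. Cells were HepG2 transiently carrying cis-regulated reporter constructs, harvested 24 h after dosing.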

Experiment [10] has as its target Bile acid receptor (Homo sapiens) (UniProt Q96RI1). In words: ATG_IR1_CIS: Attagene CIS-FACTORIAL HepG2 Assay for human Nuclear Receptor Subfamily 1 Group H Member 4 (NR1H4), IR1 submotif (AID 2282946). The settings on record: IR1 reporter transcription, actives raise or lower the signal. Put shortly: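 HepG2 cells transiently transfected with multiplexed cis-element reporter units read endogenous transcription factor activity. After 24 h compound exposure, reporter mRNA was quantified by RT-PCR, fluorescent labelling, HpaI digestion and capillary electrophoresis; bidirectional fitting versus DMSO baseline.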

The nature of experiment [11]: ATG_GRE_CIS: Attagene CIS-FACTORIAL HepG2 Assay for human Glucocorticoid Response Elements (GRE) (AID 2282947). The settings on record: HepG2 GRE cis-reporter, Attagene multiplex mRNA; actives raise or lower the signal. In short, it runs like this:
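Reporter transcripts read by RT-PCR with capillary electrophoresis fluorescence after a 24 h chemical exposure of HepG2 cells transiently transfected with multiple cis-element reporter units. Gain or loss fitted against DMSO.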

The nature of experiment [12]: ATG_ISRE_CIS: Attagene CIS-FACTORIAL HepG2 Assay for human Interferon Regulatory Factor 1 (IRF1) binding to an Interferon-Stimulated Response Element (ISRE) (AID 2282948). The settings on record: HepG2 ISRE cis-reporter (Attagene), mRNA transcription readout; actives raise or lower the signal. Put shortly:
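Multiplexed mRNA reporter readout in human liver HepG2 cells: cis-element-driven reporters transfected, compound added for 24 h, transcripts amplified, fluorescently labelled and sized by capillary electrophoresis; curve fitting bidirectional against DMSO.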

The nature of experiment [13]: ATG_M_32_CIS: Attagene CIS-FACTORIAL HepG2 Assay for M32 Transcription Factor (Internal Marker) (AID 2282949).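 Further: background control marker of the multiplexed CIS panel rather than a real target.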 The settings on record: HepG2 Attagene cis-factorial M32 reporter, mRNA; actives raise or lower the signal. In short, it runs like this:
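HepG2 human liver cells transiently transfected with cis-promoter-driven multiple reporter transcription units, dosed 24 h. Reporter mRNA quantified by RT-PCR, FAM-labelled primer extension, HpaI digest and capillary electrophoresis; bidirectional fit versus DMSO baseline.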

Experiment [14] in a line: ATG_M_06_CIS: Attagene CIS-FACTORIAL HepG2 Assay for M06 Transcription Factor (Internal Marker) (AID 2282950). The settings on record: HepG2 Attagene CIS-FACTORIAL M06 internal marker reporter; actives raise or lower the signal. In short, it runs like this: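 Cells (HepG2, transiently carrying cis-driven reporter units) receive chemical for 24 h before RNA isolation. Reporter cDNA is PCR-amplified, FAM-labelled by primer extension, HpaI-digested and sized on a capillary analyser.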

In experiment [15] the target is Hypoxia-inducible factor 1-alpha (Homo sapiens) (UniProt Q16665). As to the kind of experiment: ATG_HIF1a_CIS: Attagene CIS-FACTORIAL HepG2 Assay for human Hypoxia Inducible Factor 1 (HIF1A) (AID 2282951). The settings on record: HepG2 Attagene cis-factorial HIF1a reporter transcription; actives raise or lower the signal. In short, it runs like this: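 In this multiplexed cell assay, HepG2 cells bearing transfected cis reporters are dosed for 24 h and reporter mRNA is read by RT-PCR plus capillary electrophoresis; signal increases and decreases are both scored against DMSO.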

Experiment [16] deals with Hepatocyte nuclear factor 6 (Homo sapiens) (UniProt Q9UBC0). In words: ATG_HNF6_CIS: Attagene CIS-FACTORIAL HepG2 Assay for human Hepatocyte Nuclear Factor 6 (HNF6) (AID 2282952). The settings on record: HepG2 Attagene cis-factorial HNF6 reporter transcription; actives raise or lower the signal. In short, it runs like this:
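Using cis-element reporters in HepG2 liver cells, the assay tracks endogenous factor-driven transcription 24 h post-dosing. Signal comes from 6-FAM-labelled, HpaI-digested RT-PCR fragments, with gain or loss scored against DMSO.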

The target of experiment [17] is Heat shock factor protein 1 (Homo sapiens) (UniProt Q00613). As to the kind of experiment: ATG_HSE_CIS: Attagene CIS-FACTORIAL HepG2 Assay for human Heat Shock Transcription Factor 1 (HSE) (AID 2282953). The settings on record: HepG2 HSE cis-reporter, Attagene RNA transcription; actives raise or lower the signal. Put shortly:
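Liver-derived HepG2 cells carry transiently introduced multiple reporter units governed by cis promoters. Reporter RNA measured 24 h post-dose through reverse transcription, PCR amplification, fluorescent labelling and capillary electrophoresis, normalised to DMSO.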

A short description of experiment [18]: ATG_MRE_CIS: Attagene CIS-FACTORIAL HepG2 Assay for human Metal Responsive Element (MRE) (AID 2282954). The settings on record: HepG2 MRE cis-reporter transcription, Attagene multiplex; actives raise or lower the signal. Put shortly: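 Endogenous MRE-dependent transcription read as reporter mRNA in transiently transfected human HepG2 cells at 24 h. RNA reverse-transcribed, PCR-amplified, labelled and resolved by capillary electrophoresis; gain or loss relative to DMSO.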

Experiment [19] in a line: ATG_PBREM_CIS: Attagene CIS-FACTORIAL HepG2 Assay for human Phenobarbital-responsive Enhancer Module (PBREM) (AID 2282955). The settings on record: HepG2 PBREM cis-reporter, Attagene multiplexed transcription; actives raise or lower the signal. In short, it runs like this:
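After a 24 h incubation with test chemical, transfected HepG2 cells yield total RNA; reporter-specific RT-PCR products are fluorescently labelled, HpaI-digested and resolved by capillary electrophoresis against ROX size standards.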

The source holds several records for some structures; these can differ, active in one and inactive in another. Active and inactive are the calls of the source. How the source made its calls: active means hit-call score of the fitted dose curve at least 0.9, where 1 is the maximum; inactive means score below 0.9.

Sequence of Heat shock factor protein 1 (Homo sapiens) (Q00613 whole entry, looked up): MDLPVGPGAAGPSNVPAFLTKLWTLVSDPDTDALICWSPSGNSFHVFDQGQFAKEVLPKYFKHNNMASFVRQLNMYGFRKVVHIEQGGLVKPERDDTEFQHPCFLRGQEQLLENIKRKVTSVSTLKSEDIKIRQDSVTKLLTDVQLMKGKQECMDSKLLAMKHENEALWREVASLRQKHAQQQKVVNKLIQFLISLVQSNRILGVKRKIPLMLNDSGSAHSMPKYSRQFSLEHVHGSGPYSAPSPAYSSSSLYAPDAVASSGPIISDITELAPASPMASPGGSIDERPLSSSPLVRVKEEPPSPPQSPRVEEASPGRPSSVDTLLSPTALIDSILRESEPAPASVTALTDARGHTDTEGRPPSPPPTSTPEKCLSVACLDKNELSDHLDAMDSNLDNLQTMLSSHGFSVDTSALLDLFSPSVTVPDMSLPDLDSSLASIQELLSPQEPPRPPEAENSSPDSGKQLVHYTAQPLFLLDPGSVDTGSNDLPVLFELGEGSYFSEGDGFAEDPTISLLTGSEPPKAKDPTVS
Sequence of Hepatocyte nuclear factor 3-beta (Homo sapiens) (Q9Y261 whole entry, looked up): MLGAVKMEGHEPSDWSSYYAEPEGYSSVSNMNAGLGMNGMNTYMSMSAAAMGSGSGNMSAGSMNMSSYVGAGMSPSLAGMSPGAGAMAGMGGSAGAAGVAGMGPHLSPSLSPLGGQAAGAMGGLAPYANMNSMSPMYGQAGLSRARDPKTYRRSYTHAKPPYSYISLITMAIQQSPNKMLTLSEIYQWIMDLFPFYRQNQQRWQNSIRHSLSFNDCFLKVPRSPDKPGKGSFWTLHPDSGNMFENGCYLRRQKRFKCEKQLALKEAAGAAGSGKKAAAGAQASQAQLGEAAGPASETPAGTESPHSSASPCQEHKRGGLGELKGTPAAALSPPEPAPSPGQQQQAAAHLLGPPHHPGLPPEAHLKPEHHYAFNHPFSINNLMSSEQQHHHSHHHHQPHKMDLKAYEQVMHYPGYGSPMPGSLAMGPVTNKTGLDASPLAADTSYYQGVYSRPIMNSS
Sequence of Hypoxia-inducible factor 1-alpha (Homo sapiens) (Q16665 whole entry, looked up): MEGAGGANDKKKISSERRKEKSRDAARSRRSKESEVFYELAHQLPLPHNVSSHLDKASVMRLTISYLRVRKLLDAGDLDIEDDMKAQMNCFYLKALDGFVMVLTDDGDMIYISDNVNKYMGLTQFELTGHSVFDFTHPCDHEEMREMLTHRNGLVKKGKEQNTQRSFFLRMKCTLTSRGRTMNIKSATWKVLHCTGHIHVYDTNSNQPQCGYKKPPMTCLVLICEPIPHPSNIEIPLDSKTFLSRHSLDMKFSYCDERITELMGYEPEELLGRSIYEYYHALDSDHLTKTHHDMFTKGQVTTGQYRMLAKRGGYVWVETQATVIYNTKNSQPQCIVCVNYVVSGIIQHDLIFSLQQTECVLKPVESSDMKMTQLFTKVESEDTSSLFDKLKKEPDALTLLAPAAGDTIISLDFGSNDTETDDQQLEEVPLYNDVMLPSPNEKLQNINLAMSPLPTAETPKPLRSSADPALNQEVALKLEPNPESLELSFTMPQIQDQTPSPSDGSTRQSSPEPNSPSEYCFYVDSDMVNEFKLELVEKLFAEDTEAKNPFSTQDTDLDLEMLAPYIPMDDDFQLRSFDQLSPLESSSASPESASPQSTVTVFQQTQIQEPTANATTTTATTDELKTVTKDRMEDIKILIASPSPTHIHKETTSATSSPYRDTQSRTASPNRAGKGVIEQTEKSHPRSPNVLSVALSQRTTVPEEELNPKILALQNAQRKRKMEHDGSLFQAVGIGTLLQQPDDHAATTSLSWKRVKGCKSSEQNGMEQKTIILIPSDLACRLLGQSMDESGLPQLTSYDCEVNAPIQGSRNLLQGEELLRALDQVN
Sequence of Bile acid receptor (Homo sapiens) (Q96RI1 whole entry, looked up): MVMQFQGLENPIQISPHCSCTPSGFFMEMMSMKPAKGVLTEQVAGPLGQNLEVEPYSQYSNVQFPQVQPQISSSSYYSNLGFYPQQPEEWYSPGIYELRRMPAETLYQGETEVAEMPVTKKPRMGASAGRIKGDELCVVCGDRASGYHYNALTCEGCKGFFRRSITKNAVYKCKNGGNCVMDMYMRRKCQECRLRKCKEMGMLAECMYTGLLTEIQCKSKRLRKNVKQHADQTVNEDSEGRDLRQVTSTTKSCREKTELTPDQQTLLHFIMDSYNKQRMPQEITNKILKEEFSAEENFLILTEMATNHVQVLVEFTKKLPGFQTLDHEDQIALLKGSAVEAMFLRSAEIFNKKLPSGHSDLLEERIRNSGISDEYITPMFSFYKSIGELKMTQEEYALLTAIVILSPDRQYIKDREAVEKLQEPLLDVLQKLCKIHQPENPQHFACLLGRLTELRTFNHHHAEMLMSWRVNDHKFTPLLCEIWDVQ
Sequence of Hepatocyte nuclear factor 6 (Homo sapiens) (Q9UBC0 whole entry, looked up, the tested form may be a part): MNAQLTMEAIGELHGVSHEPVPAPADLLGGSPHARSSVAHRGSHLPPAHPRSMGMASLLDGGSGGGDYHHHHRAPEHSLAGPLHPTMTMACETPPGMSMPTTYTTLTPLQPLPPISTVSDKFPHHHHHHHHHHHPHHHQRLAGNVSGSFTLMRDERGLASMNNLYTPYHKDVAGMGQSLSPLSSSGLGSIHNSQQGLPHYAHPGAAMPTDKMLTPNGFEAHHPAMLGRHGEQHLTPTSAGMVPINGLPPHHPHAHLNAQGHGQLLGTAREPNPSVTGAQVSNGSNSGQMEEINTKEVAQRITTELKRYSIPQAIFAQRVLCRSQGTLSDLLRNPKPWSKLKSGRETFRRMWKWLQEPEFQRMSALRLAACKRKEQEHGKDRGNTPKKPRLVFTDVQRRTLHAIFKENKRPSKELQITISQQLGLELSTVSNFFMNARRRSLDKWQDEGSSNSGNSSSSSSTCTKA

A word on the AC50: it is the concentration at which the activity in the assay is half-maximal. As to `NC(=O)c1nc(-c2cccc(-c3cc(F)ccc3OCC(F)(F)C(F)(F)F)c2)n[nH]1`, the result in experiment [1], in experiment [2], in experiment [4], in experiment [5], in experiment [6] and in [7] was inactive. The compound was classed as inactive in experiment [8], in experiment [9], in experiment [11], in experiment [12], in experiment [13] and in experiment [14]. In [16], the compound was called inactive. Moreover, the AC50 was 40.2 µM (active) in experiment [3]; 51.6 µM (active) in [10]; 2.7 µM (active) in experiment [15]; 59.9 µM (active) in experiment [17]; 51.2 µM (active) in experiment [18].

As for `Cc1ccc(C(C)C)cc1`, the outcome in experiment [1], in experiment [2], in experiment [3], in [4], in experiment [5] and in experiment [6] was inactive. For the same compound, the outcome in experiment [8], in experiment [9], in experiment [10], in experiment [11], in experiment [12] and in experiment [13] was inactive. The outcome in experiment [14], in experiment [15], in [16], in [17], in [18] and in [19] was inactive.

In the case of `CC(=O)N1CCN(c2ccc(OC[C@H]3CO[C@](Cn4ccnc4)(c4ccc(Cl)cc4Cl)O3)cc2)CC1`, the AC50 in experiment [1] was 54.6 µM (active); in experiment [3], 11.6 µM (active); in experiment [10] it was 48.5 µM (active); in experiment [12] it was 15.1 µM (active); in experiment [17], 55.6 µM (active); in experiment [18], 33.9 µM (active). Further, the call in [2], in [4], in [5], in experiment [6], in experiment [7] and in [8] was inactive. In addition, the outcome in experiment [9], in experiment [11], in experiment [13], in experiment [14], in experiment [16] and in experiment [19] was inactive.

In the case of `O=CCCCC=O`, the outcome in experiment [1], in experiment [2], in experiment [3], in experiment [4], in experiment [5] and in experiment [6] was inactive. Besides, the outcome in [7], in experiment [8], in experiment [9], in experiment [10], in experiment [11] and in experiment [12] was inactive. Further, the compound was called inactive in experiment [13], in experiment [14], in [15], in experiment [16], in experiment [17] and in experiment [18]. The outcome in experiment [19] was inactive. Besides, in experiment [12], the AC50 is 125 µM (active).

`Oc1ccccc1`: the result in [1], in experiment [2], in experiment [3], in experiment [5], in experiment [6] and in experiment [8] was inactive. The compound was classed as inactive in experiment [9], in experiment [10], in experiment [12], in experiment [13], in [14] and in [15]. Moreover, the call in [16], in experiment [18] and in [19] was inactive.

Take `Cc1ccc2oc(CN(Cc3ccccc3)C(=O)Nc3c(F)cc(F)cc3F)c(-c3ccc(Cl)cc3)c2c1`: the outcome in experiment [1], in experiment [2], in [3], in [4], in [5] and in experiment [6] was inactive. Besides, the compound was classed as inactive in [8], in experiment [9], in experiment [10], in experiment [11], in experiment [12] and in [13]. Also, the outcome in [14], in experiment [15], in experiment [16], in [17] and in [18] was inactive.

Take `O=C1O[C@H]([C@@H](O)CO)C(O)=C1O`: the outcome in experiment [1], in [2], in experiment [3], in experiment [5], in [6] and in experiment [7] was inactive. For the same compound, the compound was classed as inactive in experiment [8], in experiment [9], in experiment [11], in [12], in [13] and in experiment [14]. Further, the outcome in experiment [15], in experiment [16], in experiment [17], in experiment [18] and in [19] was inactive.
